From PubChem BioAssay AID589 (National Center for Advancing Translational Sciences (NCATS), 2007)
Among all 59,000 compounds or so, about 6,200 (11%) were called active. Another 9% or so got no clear call; they are omitted. No stated cut-off is given here; in the data, active means max dye-equivalent concentration above about 10 nM; inconclusive means mostly about 1.1 nM to 9.6 nM; inactive means weaker than that. Shown is part of a subset that was picked to be rich in actives.

Assay: qHTS Assay for Spectroscopic Profiling in 4-MU Spectral Region
Conditions: compound autofluorescence, 340/450 nm, 4-MU equivalents; hits give high values
Method in brief: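 Compounds in 100 mM Tris, pH 8.0, sat 15 min at room temperature before fluorescence was read at 340 nm excitation/450 nm emission; a per-plate six-point 4-MU standard curve converted signals to dye-equivalent concentration at each compound concentration.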
For CN(C)C(=O)c1ccc(-c2cncnc2NC2CCNCC2)cc1, the max dye-equivalent concentration was “inactive”. With COCc1[nH]nc2c1C(C1C=CCCC1)C(C#N)=C(N)O2 (stereo not given) the max dye-equivalent concentration was “inactive”. For Nc1nonc1-c1nc2ccccc2n1Cc1ccc(F)cc1, the max dye-equivalent concentration was “inactive”. In the case of CS(=O)(=O)N1CCC[C@@]2(CCN(c3ccncc3)C2)C1, the max dye-equivalent concentration is reported as “inactive”. For CC12C(=O)N(n3cnnc3)C(=O)C1C1C=CC2C1 (stereo not given), the max dye-equivalent concentration was “inactive”. With COc1ccc(OC)c(-n2cc3c(=O)n(C)c(=O)n(C)c3c2)c1 the max dye-equivalent concentration was “inactive”. In the case of c1ccc(CCN2CCN=C2Cc2ccccc2)cc1, the max dye-equivalent concentration is reported as “inactive”. In the case of COc1ccccc1Cc1nc(-c2ccc(C)cc2)no1, the max dye-equivalent concentration is reported as 16 nM (active). In the case of c1ccc(-c2cc(-c3nnc4sc(-c5ccccn5)nn34)[nH]n2)cc1, the max dye-equivalent concentration is reported as “inactive”. In the case of Cc1noc(C)c1-c1cc(NCc2cccnc2)ncn1, the max dye-equivalent concentration is reported as “inactive”. In the case of COc1ccc(C(CNC(=O)c2cccnc2SC)N2CCOCC2)cc1 (stereo not given), the max dye-equivalent concentration is reported as “inactive”. In the case of Cc1cc(Cl)ccc1OCC(=O)Oc1c(Cl)c(Cl)c(Cl)c(Cl)c1Cl, the max dye-equivalent concentration is reported as “inactive”. For C#CCN1C(=O)C(O)(CC(=O)c2cc(OC)ccc2OC)c2ccccc21 (stereo not given), the max dye-equivalent concentration was 13 nM (active). In the case of CCOC(=O)c1[nH]c2ccc(OC)cc2c1NC(=O)N1CCOCC1, the max dye-equivalent concentration is reported as 130 nM (active). With Nc1ccc2c3c(cccc13)C(=O)NC2=O the max dye-equivalent concentration was “inactive”. For CN(C(=O)c1ccno1)c1nnc(-c2cccnc2)s1, the max dye-equivalent concentration was “inactive”. For Cc1ccc(S(=O)(=O)NCCN2CCOCC2)cc1C, the max dye-equivalent concentration was “inactive”. In the case of Cn1cnc2c1c(=O)n(Cc1c(Cl)cccc1Cl)c(=O)n2C, the max dye-equivalent concentration is reported as “inactive”. In the case of CN(C)CCCn1c(N)c(C#N)c2nc(C#N)c(C#N)nc21, the max dye-equivalent concentration is reported as 730 nM (active). For COC(=O)COc1ccc2oc(=O)cc(C)c2c1, the max dye-equivalent concentration was 25 nM (active). For Oc1ccccc1CNCc1ccccc1O, the max dye-equivalent concentration was “inactive”. In the case of Oc1c(CN2CCOCC2)ccc(CN2CCOCC2)c1O, the max dye-equivalent concentration is reported as “inactive”. For CCC(=O)NC(=Nc1nc2ccccc2s1)NC(=O)CC, the max dye-equivalent concentration was 150 nM (active). With CN1[C@H]2CC(OC(=O)[C@@H](CO)c3ccccc3)C[C@H]1[C@H]1O[C@H]12 (stereo not given in full) the max dye-equivalent concentration was “inactive”. For COC(=O)CCNc1ccc2c(c1)OCCO2, the max dye-equivalent concentration was “inactive”. For Cc1nc2nc(CSc3nc4ccccc4s3)cc(=O)n2[nH]1, the max dye-equivalent concentration was “inactive”. In the case of CCOC(=O)C1(Cc2ccc(O)cc2)NC(c2ccccc2F)C2C(=O)N(C)C(=O)C21 (stereo not given), the max dye-equivalent concentration is reported as “inactive”. In the case of O=c1c2ccccc2oc2nc(C3CCCCC3)n(Cc3ccco3)c(=O)c12, the max dye-equivalent concentration is reported as “inactive”. In the case of C=CCNC(=O)CCCC(=O)NCC=C, the max dye-equivalent concentration is reported as “inactive”. In the case of Cn1cccc1C(=O)NC(=O)COC(=O)Cc1coc2ccc3ccccc3c12, the max dye-equivalent concentration is reported as 30 nM (active). With Cc1cc(O)ccc1-c1cnc2ccccc2n1 the max dye-equivalent concentration was “inactive”. In the case of O=C(Nc1ccn(Cc2ccc(F)cc2)n1)c1ccncc1, the max dye-equivalent concentration is reported as “inactive”. For Cc1cc(NC(=O)COC(=O)c2ccc(F)c(S(=O)(=O)N3CCOCC3)c2)no1, the max dye-equivalent concentration was “inactive”. For COc1cccc(Cn2c(=O)c(C)nc3cnc(Oc4ccccc4)nc32)c1, the max dye-equivalent concentration was “inactive”. With Cc1nn(-c2ccccc2)c2[nH]c(C(F)(F)F)cc(=O)c12 the max dye-equivalent concentration was “inactive”. In the case of COc1ccccc1CNc1cc(-c2ccccc2CN(C)C)ncn1, the max dye-equivalent concentration is reported as “inactive”. In the case of COc1cccc(N(CC(=O)Nc2cccc(N(C)S(C)(=O)=O)c2)S(C)(=O)=O)c1, the max dye-equivalent concentration is reported as “inactive”. In the case of O=C(NCCc1ccco1)c1nn(Cc2ccccc2)c(=O)c2ccccc12, the max dye-equivalent concentration is reported as “inactive”. For CCOC(=O)c1c(C)oc2ccc(OCC(=O)N(CC)CC)cc12, the max dye-equivalent concentration was “inactive”. For CC(C)OC(=O)C(C#N)c1nc2ccccc2nc1N1CCN(Cc2ccc3c(c2)OCO3)CC1 (stereo not given), the max dye-equivalent concentration was 110 nM (active). In the case of COc1ccc(OC)c(NC(=O)CSc2nc(N)c(-c3ccccc3)c(=O)[nH]2)c1, the max dye-equivalent concentration is reported as “inactive”. With COc1cc(-c2nnc(Cn3cc(C(F)(F)F)ccc3=O)o2)cc(OC)c1OC the max dye-equivalent concentration was “inactive”. With CCCc1nnc(NC(=O)c2cc(OC)cc(OC)c2)s1 the max dye-equivalent concentration was “inactive”. For CCCSC1=C(C#N)C(c2ccccc2C)C(C(=O)OC)C(=O)N1 (stereo not given), the max dye-equivalent concentration was “inactive”. With CCOc1cc(NC(=O)c2ccco2)c(OCC)cc1NC(=O)COc1ccccc1 the max dye-equivalent concentration was 85 nM (active). With CN(C)C(=O)c1ccc(-c2cncnc2Nc2ccccc2)cc1 the max dye-equivalent concentration was “inactive”. With CCOC(=O)CSc1nc2c(sc(=S)n2CCc2ccccc2)c(=O)n1Cc1ccco1 the max dye-equivalent concentration was “inactive”. For COc1ccc(OC)c(C(c2nnnn2C(C)(C)C)N2CCc3ccccc3C2)c1 (stereo not given), the max dye-equivalent concentration was “inactive”. With CSc1nnc(-c2ccncc2)n1CCCN1CCCC1=O the max dye-equivalent concentration was “inactive”. In the case of C/C(N)=C(\C#N)C(=O)NCCc1ccccn1, the max dye-equivalent concentration is reported as 46 nM (active). With CCOC(=O)N1CCC(NC(=O)C(C)n2c3ccccc3c3cnn(C)c(=O)c32)CC1 (stereo not given) the max dye-equivalent concentration was “inactive”. In the case of CCc1cc(=O)oc2cc(C)cc(OC(C)C(=O)O)c12 (stereo not given), the max dye-equivalent concentration is reported as 82 nM (active). In the case of CCc1nnc(NC(=O)C2CCCN2S(=O)(=O)c2ccccc2)s1 (stereo not given), the max dye-equivalent concentration is reported as 18 nM (active). In the case of CCOc1cc(C)c(Cl)cc1S(=O)(=O)n1nnc2ccccc21, the max dye-equivalent concentration is reported as “inactive”. In the case of COc1ccc(Cc2nnc(NC(=O)Cc3cccs3)s2)cc1, the max dye-equivalent concentration is reported as “inactive”. In the case of O=C(c1cc(C(F)(F)F)cc(C(F)(F)F)c1)N1CCC[C@@]2(CCN(c3ccccn3)C2)C1, the max dye-equivalent concentration is reported as “inactive”. With Cc1noc(C)c1-c1nccc(N2CCOCC2)n1 the max dye-equivalent concentration was “inactive”. For CCOC(=O)c1c(NC(=O)CSc2nnc(Cc3csc(N)n3)n2C)sc(C)c1C, the max dye-equivalent concentration was “inactive”. In the case of CC1CC(C)CN(CC(=O)Nc2ccc(S(N)(=O)=O)cc2)C1 (stereo not given), the max dye-equivalent concentration is reported as “inactive”. In the case of CCOC(=O)N1CCN(C(=O)c2cc3c(ccc4ccccc43)oc2=O)CC1, the max dye-equivalent concentration is reported as 1500 nM (active). With CN(C(=O)COc1ccccc1)c1nnc(-c2ccncc2)s1 the max dye-equivalent concentration was “inactive”. For Cc1ccc2[nH]c3c(c2c1)CN(C(=O)CN1CCN(c2ccccc2)CC1)CC3, the max dye-equivalent concentration was “inactive”. In the case of COc1ccc(CN2C(=O)CN=C2Nc2ccc(C)cc2C)cc1, the max dye-equivalent concentration is reported as “inactive”. With COc1ccccc1-c1nc(NCCNC(C)=O)c2ccccc2n1 the max dye-equivalent concentration was “inactive”. In the case of Cc1ccc2cc3cc(C(=O)N4CCCCCC4)oc3nc2c1, the max dye-equivalent concentration is reported as 12 nM (active). With COc1ccc(S(=O)(=O)N2CCCCC2)cc1Br the max dye-equivalent concentration was “inactive”. With CCOC(=O)CSc1nnc(CNc2ccc(F)cc2)o1 the max dye-equivalent concentration was “inactive”. For CCn1c(SCC(=O)NCc2ccco2)nnc1-c1ccc(N)cc1, the max dye-equivalent concentration was “inactive”. For CCOc1ccc(NCCC(=O)c2ccc3c(c2)OCO3)cc1, the max dye-equivalent concentration was “inactive”. In the case of CSc1cccc(NC(=O)CSc2ccccc2)c1, the max dye-equivalent concentration is reported as “inactive”. With CCCCCOC(=O)C1=C(C)Nc2nnnn2C1c1ccc(OC)c(OC)c1OC (stereo not given) the max dye-equivalent concentration was “inactive”. For CCSC1=C(C#N)C(=O)n2c1cc1c2CCCC1, the max dye-equivalent concentration was “inactive”. For Cc1cn(C2C=CC(CO)O2)c(=O)[nH]c1=O (stereo not given), the max dye-equivalent concentration was “inactive”. For O=C(OCC(=O)N1CCN(C(=O)c2ccco2)CC1)c1ccccc1Cc1ccccc1, the max dye-equivalent concentration was “inactive”. In the case of COc1ccc2nc(NC3=NCN(CC4CCCO4)CN3)nc(C)c2c1 (stereo not given), the max dye-equivalent concentration is reported as 92 nM (active). With CC(Sc1nc2ccccc2c(=O)n1Cc1ccco1)C(=O)c1ccccc1 (stereo not given) the max dye-equivalent concentration was “inactive”. With CCCS(=O)(=O)N1CCC(C(=O)NCCc2ccc(OC)c(OC)c2)CC1 the max dye-equivalent concentration was “inactive”. In the case of CCCCOc1ccc(-c2nnc(-c3ccco3)o2)cc1, the max dye-equivalent concentration is reported as “inactive”. With O=C(Nc1ncccn1)c1cccs1 the max dye-equivalent concentration was “inactive”. For COc1ccccc1N(CC(=O)N1CCCCC1)S(=O)(=O)c1ccccc1, the max dye-equivalent concentration was “inactive”.
